FLuc modulator: qHTS profiling assay for firefly luciferase inhibitor/activator using purifed enzyme and Km concentrations of substrates (counterscreen for miR-21 project); purified FLuc, Km substrates, luminescence inhibition; Potency, µM (titrated, usually from 57.5 µM), for the others: at the top dose activity change, negative = inhibition, actives largely listed as inhibitors; 360,000 tested, 6.9% active; AID 588342, 2011;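 note: plate controls were vehicle for no effect and reference inhibitor for full effect; nearly all actives have a fitted effect of over 55% in size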
Target sequence (P08659 whole entry, looked up): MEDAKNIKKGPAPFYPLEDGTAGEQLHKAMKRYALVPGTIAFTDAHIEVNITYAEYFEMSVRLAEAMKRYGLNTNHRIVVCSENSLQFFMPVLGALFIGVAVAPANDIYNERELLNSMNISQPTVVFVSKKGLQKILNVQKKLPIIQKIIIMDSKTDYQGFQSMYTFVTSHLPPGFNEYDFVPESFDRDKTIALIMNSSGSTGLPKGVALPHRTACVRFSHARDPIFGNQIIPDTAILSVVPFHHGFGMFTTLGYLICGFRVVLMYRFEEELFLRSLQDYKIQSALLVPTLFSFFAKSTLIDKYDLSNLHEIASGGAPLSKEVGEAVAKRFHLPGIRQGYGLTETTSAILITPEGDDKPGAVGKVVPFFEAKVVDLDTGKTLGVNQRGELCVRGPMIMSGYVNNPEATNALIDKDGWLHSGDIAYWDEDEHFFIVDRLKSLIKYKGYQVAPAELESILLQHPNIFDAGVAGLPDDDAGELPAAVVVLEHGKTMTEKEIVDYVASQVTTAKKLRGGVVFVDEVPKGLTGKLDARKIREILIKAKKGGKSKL
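Purified P. pyralis luciferase (10nM final) with 10uM D-luciferin and 10uM ATP (Km levels) in 50mM Tris acetate pH 7.5, 10mM Mg acetate, 0.01% Tween-20, 0.05% BSA; qHTS 6-point titration, ~60 µM downward; luminescence read.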
Luc counter: Counterscreen for Luciferase (Kinase-Glo TM) Inhibition; Luciferin 4-monooxygenase (Photuris pensylvanica), Q27757; AID 1379, 2008; Kinase-Glo luciferase, ATP luminescence, 8 min; Potency, µM (doses to about 38.3 µM), without a hit: top-dose activity change, negative = inhibition, hits mostly inhibitors; 200,000 tested, 0.28% active; note: % is set by controls: 0 for no effect and ±100 for the full control effect; nearly all actives have a fitted effect of over 60% in size
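Compound is pinned into ATP-containing buffer (10 uM ATP, imidazole pH 7.2, 7 mM MgCl2). Kinase-Glo luciferase reagent is then added. Light output is recorded following an 8-min room-temperature incubation.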
SMN2 splice up: qHTS Assay for Enhancers of SMN2 Splice Variant Expression | Potency, µM (highest dose often 46.1 µM), for inactives: top-dose activity change, positive = activation, actives largely listed as activators | HEK293 SMN2-luciferase splicing reporter, luminescence, 30-36 h | 210,000 tested, 2.8% active; note: % of control where 0% means no effect; nearly all actives have a fitted effect of over 55% in size
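qHTS luciferase splicing reporter: luminescence rises when SMN2 exon 7 is included in transfected HEK293 cells. Compound exposure lasted 30-36 h at 37C, with 4.5 mM final sodium butyrate as control, followed by a ONE-Glo read.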
NPC1 promoter act: qHTS Assay for NPC1 Promoter Activators; Potency, µM (series often up to 9.22 µM), for the others: at the highest dose activation, usual class: activators; Huh7 NPC1 promoter luciferase reporter, 24 h; AID 485313, 2010; 320,000 tested, 2.4% active; note: % of control where 0% means no effect; nearly all actives have a fitted effect of over 60% in size
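Stably transfected Huh7 (NPC1 promoter→luciferase), 1500 cells/well in Opti-MEM + 10% FBS, 2 h settle, then compound 24 h at 37 °C. Luminescence after 10 min with Amplite reagent.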
Rab9 promoter act: qHTS Assay for Rab9 Promoter Activators | Huh7 Rab9 promoter-luciferase reporter, luminescence, 24 h | Potency, µM (doses to about 9.22 µM), for the others: top-dose activation, negative = inhibition, most hits filed as activators | 320,000 tested, 2.8% active | AID 485297, 2010; note: % of control where 0% means no effect; nearly all actives have a fitted effect of over 60% in size
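Rab9 promoter-driven luciferase in stably transfected Huh7 cells; 1500 cells/well rested 2 h, exposed to compound in DMSO for 24 h at 37 °C, 5% CO2. Luminescence read 10 min after adding luciferase reagent at ambient temperature.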
* = called active by the depositor; ? = inconclusive; . = no result given; [ ] = another dose, or the depositor's remark. An excerpt weighted towards active compounds, which were near 7.3% of everything screened. Calls come from the whole dose curve; as a rule, active = well fitted curve in the direction sought with a large enough effect; inconclusive = small, poorly fitted or top-dose-only effect, or another doubt; inactive = no such curve, though single readings can be large; an effect the other way counts as inactive or inconclusive. Potency is the fitted concentration of half-maximal effect.

SMILES	FLuc modulator	Luc counter	SMN2 splice up	NPC1 promoter act	Rab9 promoter act
Cc1n(CC(=O)c2ccc(F)cc2)c2ccccc2[n+]1C	-0.6%	1.6%	-8.5%	-3.7%	-5.2%
CCC(Cn1nnc2ccccc2c1=O)NC(=O)Nc1ccccc1OC (stereo not drawn)	-2.4%	.	17.3%	.	.
OCCCNc1c2c(nc3cc(-c4ccc(Cl)cc4)nn13)CCC2	12µM*	-0.9%	.	-0.2%	-0.4%
CSc1ccc(/C=N/n2c(C)nnc2C)cc1	-4.1%	3.0%	10.4%	-10.0%	-6.0%
COc1cc2c(cc1OC)-c1cc3nc4ccccc4nc3n1C(C)(C)C2	.	2.2%	.	.	.
COC(=O)N=Nc1c(O)n(Cc2ccccc2)c2ccccc12	?	.	.	0.5%	-0.2%
O=C(Cc1ccc(Cl)cc1)Nc1ccc(C(=O)N2CCCCC2)cc1	26.9µM*	.	.	9.6%	-0.6%
Cc1cc(C)nc(N/N=C/c2ccc3c(c2)OCCO3)n1	19µM*	-5.9%	22.1%	14.0%	?
O=C(O)CCCCn1ccc(=O)[nH]c1=O	.	-1.7%[7.66 µM]	-8.0%[9.22 µM]	.	.
Cc1ccc(S(=O)(=O)N(C)C)cc1NC(=O)COc1ccccc1C(=O)Nc1ccccc1	-2.1%	.	.	0.7%	1.3%
CCOC(=O)c1ccc(NC(=O)Cn2cc(C(=O)C3CC3)c3ccccc32)cc1	1.8%	.	-6.3%	.	.
COc1ccccc1/C=C/C(=O)c1ccc(Cl)cc1	7.57µM*	-4.5%	-18.9%	?	13.4%
Cc1nnc(NC(=O)c2ccc3ccccc3n2)s1	23.9µM*	.	.	?	3.55µM*
COc1ccc(NC(=O)C2CCC(CNS(=O)(=O)c3ccc(Br)s3)CC2)c(OC)c1 (stereo not drawn)	-14.3%	.	-24.4%	.	.
Cc1cc2ncn(/N=C/c3cccnc3)c2cc1C	?	-0.6%	-14.0%	-3.0%	-9.1%
COC(=O)CC1(c2ccc(OC)cc2)C(=O)c2ccccc2C1=O	-0.1%	.	.	-2.7%	1.3%
Cc1[nH]n(-c2ccc([N+](=O)[O-])cc2)c(=O)c1C=NCCc1ccc(S(N)(=O)=O)cc1	-1.6%	-8.7%	-5.9%	-0.9%	-0.4%
COc1ccccc1C(=O)NNC(=O)c1cccc([N+](=O)[O-])c1	19µM*	2.8%	?	10.7%	?
CS(=O)(=O)C1=NN2C(=N)/C(=C\c3ccc(OC(=O)c4ccco4)cc3)C(=O)N=C2S1	?	.	.	0.9%	-0.8%
Cc1cccc(NC(=O)C(=O)NCC(c2cccnc2)N2CCc3ccccc32)c1C (stereo not drawn)	-7.2%	.	.	.	.
CCCCC[C@H](O)/C=C/[C@@H]1[C@H](C/C=C\CCCC(=O)O)[C@@H](O)C[C@H]1O	.	0.7%	16.8%	.	.
COc1ccc(-c2ccc(SCC(=O)NCc3ccco3)nn2)cc1	8.49µM*	-5.0%	7.0%	21.2%	?
Cc1nn2c(NCCCN(C)C)c3c(nc2c1-c1ccccc1)CCC3	2.7%	0.9%	-10.0%	-0.5%	-3.3%
CC(=O)c1c(C)oc2ccc(N(C(=O)Oc3ccccc3)S(=O)(=O)c3ccc(Br)cc3)cc12	-3.1%	.	-3.0%	.	.
Cc1ccc(NC(CC(=O)c2ccccc2)C(=O)O)cc1Cl (stereo not drawn)	2.13µM*	.	.	10.1%	?
SMILES	FLuc modulator	Luc counter	SMN2 splice up	NPC1 promoter act	Rab9 promoter act
Cc1ccc(C)c(-c2[nH]c3c(c2-c2c(-n4cccc4)n(C)c(=O)[nH]c2=O)c(=O)[nH]c(=O)n3C)c1	-6.7%	.	.	.	.
COc1ccc2c(Sc3ccccc3)c(C(=O)NCCN(C)C)[nH]c2c1	4.78µM*	.	.	.	.
CC1CCN(S(=O)(=O)c2ccc3c(c2)N(CC(=O)NCCN(C)C)C(=O)CS3)CC1	-6.0%	.	2.8%	.	.
CC(=O)Nc1ccc(C(=O)Nc2cc(C)on2)cc1	-3.5%	.	.	5.4%	10.5%
COc1nc(-c2ccccc2)ccc1-c1noc(-c2ccco2)n1	8.49µM*	-2.2%	12.6µM*	?	3.98µM*
COc1ccc(CC[N@+]2(C)COc3cc4oc(=O)cc(C)c4cc3C2)cc1OC	.	-3.9%[7.66 µM]	-5.7%[9.22 µM]	.	.
CCCc1nn2c(=O)cc(COC(=O)CNC(=O)COc3ccc(C)cc3)nc2s1	2.4%	.	.	.	.
Cc1cccc(-n2ncc3c(N4CCCC4)ncnc32)c1	0.953µM*	-7.2%	1.58µM*	0.501µM*	0.631µM*
Cc1ccc(Nc2nnc(SC(C)C(=O)NCC3CCCO3)s2)cc1C (stereo not drawn)	15.1µM*	.	.	-0.1%	-1.0%
N#C/C(=C\c1ccc[nH]1)C(=O)Nc1ccccc1Cl	-16.4%	.	.	0.708µM*	?
COc1ccc(C(=O)Nc2cc(OC)cc3cccnc23)cc1	7.57µM*	.	.	0.1%	0.8%[1.84 µM]
COc1ccc(/C=C/C(=O)Nc2nc(C)c(C(=O)N(C)C)s2)cc1	19µM*	-1.1%	5.7%	1.8%	-0.6%
CC(C)C(=O)Nc1ccc(-c2nc3ncccc3o2)cc1	4.26µM*	.	.	0.501µM*	0.501µM*
Cc1cc(C)c2oc(-c3cccc(NC(=O)c4ccc(Br)o4)c3)nc2c1	?	.	15.6%	.	.
Cc1ccc(S(=O)(=O)NCc2ccccc2)cc1C(=O)NC1CCC(C)CC1 (stereo not drawn)	?	.	.	?	1.26µM*
Cc1ccc(-c2cn3nc(-c4ccccc4)c(-c4ccccc4)nc3n2)cc1	-13.3%	.	.	3.7%	1.7%
COc1ccc(CCN(/C=C2\Sc3ccccc3C2=O)C(C)=O)cc1OC	26.9µM*	.	.	-4.9%	-2.6%
NC(=S)NNC(N)=S	.	.	14.1%	.	.
COc1ccc(-c2nc3ccccn3c2Cl)cc1	0.426µM*	.	.	3.16µM*	0.794µM*
COc1ccc(NC(=O)c2sc(SCc3ccccc3)nc2N)cc1	?	6.7%	-1.3%	16.3%	18.8%
O=C(N/N=C/c1ccc2c(c1)OCO2)c1cc(-c2ccc(F)cc2)nc2ccccc12	5.36µM*	-19.6%	-20.9%	-3.2%	-3.8%
Cc1ccccc1-c1nnn(Cc2ccc(-c3nn[nH]n3)cc2)n1	?	2.8%	-4.0%	1.2%	3.9%
CC(=O)c1sc(NC(=O)c2ccc(C(C)(C)C)cc2)nc1C	1.35µM*	-2.6%	.	1.58µM*	1.58µM*
CC(C)c1ccc2oc(-c3ccc(Cl)c(NC(=O)c4cccs4)c3)nc2c1	2.13µM*	.	3.9%	.	.
CCCCN(CCCC)CCNC(=O)Cn1nc(C)n2c(cc3sccc32)c1=O	-6.1%	.	-0.9%	.	.
C=CCNC(=O)c1cc(-c2cccs2)on1	13.5µM*	.	.	.	.
Cc1cc(C(=O)CSc2nc3ccccc3o2)c(C)n1CC1CCCO1 (stereo not drawn)	1.35µM*	-2.5%	-89.0%	0.708µM*	0.794µM*
Cc1c(C(=O)N(Cc2ccc(Cl)cc2)CC2CCCO2)oc2ccc(F)cc12 (stereo not drawn)	2.1%	.	.	.	.

Bioassay records (PubChem)
